Active and inactive are the calls of the source. A call without a number means that no potency is given here. Calls follow the shape of the dose curve; as a rule, active = well fitted curve in the direction sought with a large enough effect; inconclusive = small, poorly fitted or top-dose-only effect, or another doubt; inactive = no such curve, though single readings can be large or run the other way.
assay: Confirmatory Assay to Find Inhibitors of T. brucei phosphofructokinase: Cytotoxictity in MRC5; conditions: cell viability; Potency: MRC5 cytotoxicity; series mostly up to 46.1 µM
From the text: Various species of the protozoan family Trypanosomatidae are responsible for a range of serious human diseases in tropical and subtropical areas of the world. […] Many of the disorders caused by trypanosomatids are fatal if left untreated, but most currently used drugs are inefficient and toxic.
Oxidative metabolism involving the mitochondrial tricarboxylic acid cycle and oxidative phosphorylation are repressed in these parasites, and recent RNA interference (RNAi) experiments have shown that even partial depletion of certain individual glycolytic enzymes can lead to the death of cultured parasites. One such glycolytic enzyme, phosphofructokinase (PFK), catalyzes the formation of fructose-1,6-bisphosphate (F1,6BP) and ADP from fructose-6-phosphate (F6P) and ATP, and in many metabolic circumstances makes an important contribution to the control of flux through the glycolytic pathway. As a specific glycolytic target, PFK is particularly attractive as it catalyzes the first irreversible step in glycolysis, and structural and kinetic studies have shown very substantial and essential differences from corresponding host enzymes, allowing for the discovery of parasite-selective inhibitors.
Confirmed qHTS active compounds were tested for toxicity against the MRC-5 human lung fibroblast cell lines. This line havs historically been used as representative human cells in in vitro Trypanosoma assays, and so provide a relevant surrogate for human cells in testing Tb PFK inhibitor toxicity.
NIH Chemical Genomics Center [NCGC]
NIH Molecular Libraries Probe Centers Network [MLPCN]
Assay Submitter (PI): Malcom Walkinshaw, University of Edinburg
MRC5 cells were dispensed into white solid 1536-microwell plates in 5 uL media (high glucose DMEM, 10% FBS) with a Thermo Multidrop. The plates were incubated at 37 degrees Celsius for 2 hours, and subsequently treated with compounds using the Kalypsys pin tool, delivering 23 nL of test compounds to each well. The plates were then incubated for an additional 72 hours at 37 degrees Celsius. Cytotoxicity was assessed by adding 2.5 uL of Cell-Titer Glo (Promega, Madison, WI) via Multidrop, incubating at room temperature for 10 min and reading luminescence on the Perkin Elmer ViewLux using a 1 second exposure and 1x binning. DMSO-treated cells were included as negative control, while media-only wells were used as a positive control equivalent to 100% cell toxicity for the sake of data normalization.

Question: For Cc1cc(N[S+](=O)([O-])c2ccc(NC(=O)Cc3ccc(Cl)nc3)cc2)no1, which Potency is on record?
Answer: inactive

Question: For Cc1cc(N(C)S(=O)(=O)c2ccc(NC(=O)Cc3ccc(Cl)c(Cl)c3)cc2)no1, which Potency is on record?
Answer: 31.5 µM (active)

Question: For O=C(Cc1ccc(Cl)c(Cl)c1)Nc1ccc(S(=O)(=O)Nc2cncnc2)cc1, which Potency is on record?
Answer: inactive

Question: With Cc1cc(NS(=O)(=O)c2ccc(NC(=O)Cc3ccc(Cl)c(Cl)c3)cc2)n(C)n1 as the molecule, how does the Potency read?
Answer: inactive

Question: For Cc1cc(NS(=O)(=O)c2ccc(NC(=O)C(C)(C)c3ccc(Cl)c(Cl)c3)cc2)no1, which Potency is on record?
Answer: inactive

Question: Which Potency does the source give for Cc1cc(NS(=O)(=O)c2ccc(NC(=O)Cc3ccc(C)c(F)c3)cc2)no1 here?
Answer: inactive

Question: For O=C(Cc1ccc(Cl)c(Cl)c1)Nc1ccc(S(=O)(=O)Nc2ccon2)cc1, which Potency is on record?
Answer: inactive

Question: For COc1ccc(CC(=O)Nc2ccc(S(=O)(=O)Nc3cc(C)on3)cc2)cc1OC, which Potency is on record?
Answer: inactive

Question: For O=C(Cc1ccc(Cl)c(Cl)c1)Nc1ccc(S(=O)(=O)Nc2cccc(O)c2)cc1, which Potency is on record?
Answer: inactive

Question: For Cc1cc(NS(=O)(=O)c2ccc(NC(=O)c3ccc(Cl)c(Cl)c3)cc2)no1, which Potency is on record?
Answer: inactive

Question: Which Potency does the source give for Cc1cc(NS(=O)(=O)c2ccc(NC(=O)CCc3ccc(Cl)c(Cl)c3)cc2)no1 here?
Answer: inactive

Question: For Cc1cc(NC(=O)c2csc(NC(=O)Cc3ccc(Cl)c(Cl)c3)n2)no1, which Potency is on record?
Answer: inactive

Question: Which Potency does the source give for Cc1cc(NS(=O)(=O)c2ccc(NC(=O)Cc3ccc(Cl)c(F)c3)cc2)no1 here?
Answer: inactive

Question: With O=C(Cc1ccc(Cl)c(Cl)c1)Nc1ccc(S(=O)(=O)Nc2cccc(C(=O)O)c2)cc1 as the molecule, how does the Potency read?
Answer: inactive

Question: For Cc1cc(N[S+](=O)([O-])c2ccc3cc(NC(=O)Cc4ccc(Cl)c(Cl)c4)ccc3c2)no1, which Potency is on record?
Answer: inactive

Question: With Cc1cc(NS(=O)(=O)c2ccc(NC(=O)Cc3ccc(Cl)c(Cl)c3)cc2)on1 as the molecule, how does the Potency read?
Answer: inactive

Question: With Cc1cc(NS(=O)(=O)CCNC(=O)Cc2ccc(Cl)c(Cl)c2)no1 as the molecule, how does the Potency read?
Answer: inactive

Question: With Cc1cc(NS(=O)(=O)c2ccc(NS(=O)(=O)Cc3ccc(Cl)c(Cl)c3)cc2)no1 as the molecule, how does the Potency read?
Answer: inactive

Question: Which Potency does the source give for Cc1cc(NS(=O)(=O)Cc2ccc(NC(=O)Cc3ccc(Cl)c(Cl)c3)cc2)no1 here?
Answer: inactive

Question: With Cc1cc(NS(=O)(=O)c2ccc(NC(=O)Cc3ccccc3)cc2)no1 as the molecule, how does the Potency read?
Answer: inactive

Question: Which Potency does the source give for Cc1cc(NS(=O)(=O)c2ccc(NC(=O)Cc3ccc4ccccc4c3)cc2)no1 here?
Answer: inactive

Question: Which Potency does the source give for Cc1cc(NS(=O)(=O)c2ccc(NC(=O)Cc3ccc(Cl)c(Cl)c3)cc2)no1 here?
Answer: inactive

Question: Which Potency does the source give for Cc1cc(NS(=O)(=O)c2ccc(NC(=O)Cc3ccc(Cl)cc3)cc2)no1 here?
Answer: inactive

Question: Which Potency does the source give for COc1ccc(CC(=O)Nc2ccc(S(=O)(=O)Nc3cc(C)on3)cc2)cc1C here?
Answer: inactive

Question: For O=C(Cc1ccc(Cl)c(Cl)c1)Nc1ccc(S(=O)(=O)O)cc1, which Potency is on record?
Answer: inactive

Question: With O=C(Cc1ccc(Cl)c(Cl)c1)Nc1ccc(S(=O)(=O)Nc2ccc(C(=O)O)cc2)cc1 as the molecule, how does the Potency read?
Answer: inactive

Question: With O=C(Cc1ccc(Cl)c(Cl)c1)Nc1ccc(S(=O)(=O)Nc2ccccc2)cc1 as the molecule, how does the Potency read?
Answer: inactive

Question: For Cc1cc(NS(=O)(=O)c2ccc(C(=O)NCc3ccc(Cl)c(Cl)c3)cc2)no1, which Potency is on record?
Answer: inactive

Question: Which Potency does the source give for Cc1cc(NC(=O)c2ccc(NC(=O)Cc3ccc(Cl)c(Cl)c3)cc2)no1 here?
Answer: inactive

Question: Which Potency does the source give for Cc1cc(NS(=O)(=O)c2ccc(NC(=O)Cc3ccc(C)c(C)c3)cc2)no1 here?
Answer: inactive

Question: For Cc1cc(NS(=O)(=O)c2ccc(N(C)C(=O)Cc3ccc(Cl)c(Cl)c3)cc2)no1, which Potency is on record?
Answer: inactive

Question: For O=C(Cc1ccc(Cl)c(Cl)c1)Nc1ccc(S(=O)(=O)Nc2ccn[nH]2)cc1, which Potency is on record?
Answer: inactive

Question: For CCOC(=O)c1cccc(NS(=O)(=O)c2ccc(NC(=O)Cc3ccc(Cl)c(Cl)c3)cc2)c1, which Potency is on record?
Answer: inactive

Question: For Cc1cc(NS(=O)(=O)c2cccc(NC(=O)Cc3ccc(Cl)c(Cl)c3)c2)no1, which Potency is on record?
Answer: inactive

Question: For Cc1cc(NS(=O)(=O)c2ccc(NCCc3ccc(Cl)c(Cl)c3)cc2)no1, which Potency is on record?
Answer: inactive

Question: For Cc1cc(NS(=O)(=O)c2ccc(NC(=O)Cc3cccc(Cl)c3)cc2)no1, which Potency is on record?
Answer: inactive

Question: Which Potency does the source give for Cc1cc(NS(=O)(=O)c2ccc(NC(=O)Cc3ccc(Cl)cc3Cl)cc2)no1 here?
Answer: inactive

Question: Which Potency does the source give for Cc1cc(NS(=O)(=O)C2CCN(C(=O)Cc3ccc(Cl)c(Cl)c3)CC2)no1 here?
Answer: inactive

Question: Which Potency does the source give for Cc1cc(NS(=O)(=O)c2ccc(NC(=O)Cc3ccc(Cl)c(C(F)(F)F)c3)cc2)no1 here?
Answer: inactive

Source: PubChem BioAssay AID588323 (National Center for Advancing Translational Sciences (NCATS), 2011)
